# The list is not random: actives were taken first. Their share in the collection is about 3.5%.
# TEAD-YAP block = TEAD-YAP interaction inhibition; HEK-TIYL cells, TEAD-Gal4/YAP UAS-luciferase luminescence; AID 1259422; inhibition, % at 9.12 µM; actives 1.4% (n = 640,000); in the data active means inhibition above about 32%;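 further: 0% = median of test compound wells and 100% = reference inhibitor wells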
# FBW7 activator = human FBW7 E3 ligase activation, primary screen; actives 0.13% (n = 650,000); normalized activity (activation), % at 26.1 µM; AID 1259310; Q969H0; AlphaScreen FBW7–phospho-cyclin E peptide binding, activator screen; in the data active means normalized activity above about 1.9%;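 further: purified mutant Fbw7 with reduced substrate affinity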
# Target sequence (Q969H0 whole entry, looked up): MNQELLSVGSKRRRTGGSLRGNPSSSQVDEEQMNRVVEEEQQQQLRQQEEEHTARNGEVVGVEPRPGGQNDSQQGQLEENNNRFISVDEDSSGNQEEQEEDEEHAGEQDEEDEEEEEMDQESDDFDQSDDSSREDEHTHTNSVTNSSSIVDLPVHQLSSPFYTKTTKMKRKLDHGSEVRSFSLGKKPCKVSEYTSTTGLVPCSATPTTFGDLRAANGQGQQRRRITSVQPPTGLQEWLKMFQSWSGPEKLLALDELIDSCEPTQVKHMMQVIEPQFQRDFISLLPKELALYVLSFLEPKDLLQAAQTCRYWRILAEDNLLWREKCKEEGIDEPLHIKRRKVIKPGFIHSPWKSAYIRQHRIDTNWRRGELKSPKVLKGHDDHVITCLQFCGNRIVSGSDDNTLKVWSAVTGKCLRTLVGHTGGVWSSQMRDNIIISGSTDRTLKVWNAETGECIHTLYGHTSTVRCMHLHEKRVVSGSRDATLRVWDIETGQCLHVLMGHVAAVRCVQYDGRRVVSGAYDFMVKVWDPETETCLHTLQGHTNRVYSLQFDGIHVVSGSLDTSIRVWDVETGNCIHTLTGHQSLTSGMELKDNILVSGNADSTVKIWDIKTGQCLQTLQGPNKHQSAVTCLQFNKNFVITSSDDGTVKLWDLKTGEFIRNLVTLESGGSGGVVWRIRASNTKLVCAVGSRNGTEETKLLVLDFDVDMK
# GPR151 activ = activators of human GPR151 | Q8TDV0 | PathHunter beta-arrestin GPR151 cells, luminescence | activation, % at 11.2 µM | actives 1% (n = 650,000) | AID 1508602; in the data active means activation above about 4.9%;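 further: 0% = median of compound wells and 100% = cells with positive control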
# MITF inh = blocks human microphthalmia-associated transcription factor. inhibition, % at 2.6 µM. actives 0.91% (n = 650,000). AlphaScreen MITF homodimerization, bead proximity signal. O75030; in the data active means inhibition above about 50%;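 further: 0% = vehicle wells with protein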
# MITF inh conf = confirmation of human MITF inhibitors; shares compounds with MITF inh; AlphaScreen MITF homodimerization, biotin/His-MITF beads; inhibition, % at 2.6 µM; actives 16% (n = 4,700); AID 1259372;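 active means inhibition above a cutoff derived from the DMSO control wells, cut at about 28% in these data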;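 further: 0% = MITF dimer wells with DMSO only; inhibitors lower the bead chemiluminescence by keeping MITF from dimerizing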
# AlphaScreen DR = counter-screen: compounds optically interfering with AlphaScreen | shares compounds with MITF inh | AlphaScreen optical interference counterscreen, cell-free | IC50, µM | actives 6% (n = 480) | AID 1259373; call rule not given here
# AS interf ctr = optically interferes with AlphaScreen signal | shares compounds with MITF inh | LysRS AlphaScreen counterscreen, signal interference, triplicate | actives 7.6% (n = 4,700) | inhibition, % at 2.6 µM;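 active means inhibition above a cutoff derived from the DMSO control wells, cut at about 30% in these data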
# * marks the source's active call; other numbers are inactive results; i = inactive; x = no result shown; ! = not confirmed by another sample.
SMILES,TEAD-YAP block,FBW7 activator,GPR151 activ,MITF inh,MITF inh conf,AS interf ctr,others
Brc1cccc(-c2nnc3sc(CNCC4CCCO4)cn23)c1 (stereo not given),-3,0,0,2,x,x,
CN(C)C(=O)Cn1nc(C(=O)N2CCOCC2)cc1-c1cccs1,4,0,1,12,x,x,
CCOC(=O)c1c(Nc2ccccc2N)cc(C)nc1C,-6,0,0,68*,-3,5,
CCOc1ccc2c(c1)/C(=c1/sc3n(c1=O)CN(c1ccccc1)CN=3)C(=O)N2,4,0,-1,3,x,x,
COc1cc(CN2CCN(Cc3cccc(C)c3)CC2)c([N+](=O)[O-])cc1OC,0,0,0,73*,2,11,
COc1cccc(CN2CCCC(C(=O)N3CCCCC3)C2)c1 (stereo not given),9,0,-1,69*,-13,-3,
O=C(c1cccnc1)N1CCN(Cc2ccccc2C(F)(F)F)CC1,-1,0,3,53*,-1,-3,
CC1CCCC(C)N1C(=O)c1cc2n(n1)C(C(F)(F)F)CC(c1ccc(Cl)c(Cl)c1)N2 (stereo not given),-3,0,-1,59*,-10,-7,
COc1cc(COc2ccc3c4c(c(=O)oc3c2)CCCC4)cc(OC)c1OC,-10,0,1,57*,10,5,
O=C1O[C@H](C(O)CO)C(O)=C1O (stereo not given in full),0,0,-1,76*!,47*,2,AlphaScreen DR=>6.5
Cc1ccc2nc(-c3ccc(SCC(=O)O)nc3)[nH]c2c1,-4,0,-1,-10,x,x,
O=C(OC1CCCC1=O)c1ccc(S(=O)(=O)N2CCCCC2)cc1 (stereo not given),-7,0,-1,74*,65*,2,AlphaScreen DR=>6.6
c1coc(CN2CCN(Cc3cccc4ccccc34)CC2)c1,-17,0,-2,76*,15,16,
CCOC(=O)c1[nH]c2c([N+](=O)[O-])cc(OC)cc2c1-c1ccccc1,3,0,0,13,x,x,
Cc1noc(/C=C/C=C/c2ccccc2)c1[N+](=O)[O-],-1,0,0,34,x,x,
CN(C)c1ccc(C(=O)Nc2cc(C(N)=O)c(Cl)cc2Cl)cc1,-8,0,-1,-6,x,x,
O=C(O)CCCC[C@H]1SC[C@H]2NC(=O)N[C@H]21,-12,-1,1,117*,123*,101*,
Cc1ccc(C)c(NNC(=O)C(=O)NNc2cc(C)ccc2C)c1,-2,0,1,51*,2,-4,
CCn1ccc(C(=O)Nc2nc(-c3ccccn3)cs2)n1,-23,-1,3,83*,73*,101*,
CS(=O)(=O)NCCSc1nnnn1-c1ccccc1,7,0,1,55*,4,11,
CCOC(OCC)(OCC)P(=O)(N(CC)CC)N(CC)CC,8,1,0,6,x,x,
CCCc1nnc(SCC(=O)Nc2cc(C)on2)n1CC,-3,0,1,74*,4,12,
CCCCOc1nc(N2CCOCC2)nc(N2CCOCC2)n1,-8,0,2,3,x,x,
COc1ccc(Oc2ncnc3c2cnn3-c2ccccc2)cc1,-11,0,1,10,x,x,
O=C(c1ccc(F)cc1)N1CCN(Cc2ccccc2[N+](=O)[O-])CC1,5,0,3,55*,-14,-5,
SMILES,TEAD-YAP block,FBW7 activator,GPR151 activ,MITF inh,MITF inh conf,AS interf ctr,others
Cc1cccc(C)c1NC(=O)CNCCCN1CCOCC1,2,0,-2,88*,-12,-5,
O=C(CCCCC1SCC2NC(=O)NC21)NC1(c2ccc3c(c2)OCO3)CCCC1 (stereo not given),-7,-1,1,113*,102*,18,AlphaScreen DR=i
O=C(c1ccco1)N1CCCC(c2nc(-c3ccncc3)ncc2-c2ccccc2)C1 (stereo not given),5,0,0,17,x,x,
CC(=O)NS(=O)(=O)c1ccc(NC(=O)c2ccc([N+](=O)[O-])o2)cc1,12,0,3,64*,40*,-5,AlphaScreen DR=>6.6
O=C(CCC1CCCN(C(=O)CCOc2ccccc2)C1)NCc1ccc(F)c(F)c1 (stereo not given),11,0,-1,-3,x,x,
c1ccc(Nc2nc(NC3CC3)c3ncn(C4CCCCC4)c3n2)cc1,-6,0,0,88*,3,4,
O=C(NNC(=S)Nc1ccc2c(c1)OCO2)c1ccccn1,-47,-2,-2,117*,96*,91*,
CCCNCC(O)COC(c1ccccc1)c1ccccc1 (stereo not given),-1,0,1,17,x,x,

# Bioassay records (PubChem BioAssay)
